“And” between values parts separate entries of the source, which are not always exact repeats. Equal values may be shown once. Results filed as inconclusive are left out. The source holds several records for some structures; these can differ, active in one and inactive in another. The source made the active and inactive calls. The call rests on the fitted dose curve; in most records, active means well fitted curve in the direction sought with a large enough effect in the repeat runs; inconclusive means weak or mixed curves; inactive means no such curve, though single readings can be large; an effect the other way counts as inactive or inconclusive.

The target of assay [1] is Nuclear receptor subfamily 1 group I member 2 (Rattus norvegicus) (UniProt Q9R1A7). As to the kind of experiment: Rat pregnane X receptor (rPXR) activation by small molecules, qHTS assay (AID 1346983). Further: nearly all actives have a fitted effect of over 20% in size. Conditions: rPXR luciferase reporter cells, One-Glo luminescence, 24 h; max activation: stronger effect = higher value. A digest of the protocol:
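Luminescent readout (One-Glo luciferase, 30 min room temperature) followed 24 hr compound treatment at 37 C of rPXR cells plated 2,000 per well and preincubated 5hr; qHTS format with compounds delivered in DMSO.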

Assay [2] has as its target Nuclear receptor subfamily 1 group I member 2 (Homo sapiens) (UniProt O75469). As to the kind of experiment: CYP3A4 induction through human pregnane X receptor (PXR) by small molecules, qHTS assay (AID 1346984). Further: nearly all actives have a fitted effect of over 40% in size. A digest of the protocol: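 DPX-2 HepG2 cells carrying a PXR response element and CYP3A4-promoter luciferase construct, treated with compounds 24 hr at 37C. Then P450-Glo CYP3A4 Luciferin-IPA substrate (3uM final) for 3 hr at 37C, One-Glo added, luminescence read.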

Assay [3] has the same target. Briefly: Human pregnane X receptor (PXR) activation by small molecules, qHTS assay (AID 1346985). Further: nearly all actives have a fitted effect of over 40% in size. Further: potency means the concentration at half of the fitted maximal effect. An outline of the steps:
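DPX-2 cells (HepG2 co-transfected with a PXR response element and a CYP3A4-promoter luciferase construct) were seeded at 2,000 per well, rested 5 hr at 37C, then exposed to DMSO-dissolved compounds for 24 hr. Activation was read as luciferase luminescence.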
On the % scale 0 is the no-effect control and ±100 the full control effect.

Sequence of Nuclear receptor subfamily 1 group I member 2 (Rattus norvegicus) (Q9R1A7 whole entry, looked up): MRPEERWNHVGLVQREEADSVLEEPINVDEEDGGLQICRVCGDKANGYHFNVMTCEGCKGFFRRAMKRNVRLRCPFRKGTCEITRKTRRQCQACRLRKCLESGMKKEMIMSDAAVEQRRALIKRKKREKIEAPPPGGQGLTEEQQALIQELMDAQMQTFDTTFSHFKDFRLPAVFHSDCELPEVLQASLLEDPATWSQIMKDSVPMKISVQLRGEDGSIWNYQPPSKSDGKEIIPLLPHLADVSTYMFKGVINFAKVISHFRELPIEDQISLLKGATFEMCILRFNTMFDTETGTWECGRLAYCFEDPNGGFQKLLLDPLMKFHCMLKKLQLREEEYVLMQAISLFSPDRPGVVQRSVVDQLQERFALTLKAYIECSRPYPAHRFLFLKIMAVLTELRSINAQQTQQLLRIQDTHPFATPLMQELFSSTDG

With `CCN(CC)C(=O)c1cccnc1`, the max activation in assay [1] was -3.83% (inactive). Besides, the Potency result in assay [2] and in assay [3] was “inactive” throughout.

Take `C[C@@H]1C(=O)NC2=Nc3cccc(Cl)c3CN21`: the max activation in assay [1] is 3.73% (inactive). In addition, the Potency entry in assay [2] and in assay [3] was “inactive” each time.

For the compound `NC(=O)[C@@H]1CCCN1C(=O)[C@H](Cc1cnc[nH]1)NC(=O)[C@@H]1CCC(=O)N1`, the max activation in assay [1] was -0.96% (inactive). Also, the Potency result in assay [2] and in assay [3] was “inactive” in each case.

Consider `O=C(O)c1ccc(NC2OC[C@@H](O)[C@H](O)[C@H]2O)cc1` (some centres undefined), for which the max activation in assay [1] was 10.7% (inactive). For the same compound, the Potency entry in assay [2] and in assay [3] was “inactive” throughout.

Take `CC[C@@]1([C@@H]2O[C@@H]([C@H]3O[C@@](O)(CO)[C@H](C)C[C@@H]3C)C[C@@H]2C)CC[C@H]([C@]2(C)CC[C@]3(C[C@H](O)[C@@H](C)[C@@H]([C@@H](C)[C@@H](OC)[C@H](C)C(=O)O)O3)O2)O1` (stereo in doubt): the max activation in assay [1] was -15.4% (inactive). Further, the Potency result in assay [2] and in assay [3] was “inactive” in each case.

As for `C=C1C(=C/C=C2\CCC[C@]3(C)[C@@H]([C@H](C)CCCC(C)C)CC[C@@H]23)C[C@@H](O)C[C@@H]1O`, the max activation in assay [1] is -2.56% (inactive). The Potency entry in assay [2] and in assay [3] was “inactive” each time.

Turning to `CO[C@H](C(=O)[C@@H](O)[C@@H](C)O)C1Cc2cc3cc(O[C@H]4C[C@@H](O[C@H]5C[C@@H](O)[C@H](O)[C@@H](C)O5)[C@@H](O)[C@@H](C)O4)c(C)c(O)c3c(O)c2C(=O)[C@H]1O[C@H]1C[C@@H](O[C@H]2C[C@@H](O[C@H]3C[C@](C)(O)[C@H](O)[C@@H](C)O3)[C@H](O)[C@@H](C)O2)[C@H](O)[C@@H](C)O1` (some centres undefined), in assay [1], the max activation was -17.7% (inactive). Besides, the Potency entry in assay [2] and in assay [3] was “inactive” in each case.

As for `CCC(NC(C)C)C(O)c1ccc(O)c(O)c1` (centres undefined), the max activation in assay [1] was -0.219% (inactive). Also, the Potency result in assay [2] and in assay [3] was “inactive” each time.

As to `Cc1cccc(C)c1NC(=O)C1CCCCN1C` (centres undefined), the max activation in assay [1] was -1.93% (inactive). For the same compound, the Potency entry in assay [2] and in assay [3] was “inactive” throughout.

For `COC(=O)C[C@](O)(CCCC(C)(C)O)C(=O)O[C@@H]1C(OC)=CC23CCCN2CCc2cc4c(cc2[C@H]13)OCO4` (some centres undefined), in assay [1], the max activation is -15.5% (inactive). In addition, the Potency result in assay [2] and in assay [3] was “inactive” each time.

With `O=C1[O][Bi][O]c2ccccc21`, the max activation in assay [1] is -4.48% (inactive). The Potency result in assay [2] and in assay [3] was “inactive” throughout.

Turning to `CCc1ncnc2cc(OC)c(OC)cc12`, the max activation in assay [1] was -3.13% (inactive). The Potency entry in assay [2] and in assay [3] was “inactive” in each case.

Consider `CC(C)C[C@@H](NC(=O)[C@@H](O)[C@H](N)Cc1ccccc1)C(=O)O`, for which, in assay [1], the max activation is -7.87% (inactive). Further, the Potency result in assay [2] and in assay [3] was “inactive” throughout.

For `Cc1cc(=O)c(C(=O)N[C@@H](C(=O)N[C@@H]2C(=O)N3C(C(=O)O)=C(CSc4nnnn4C)CS[C@H]23)c2ccc(O)cc2)c[nH]1`, the max activation in assay [1] is -0.22% (inactive). Moreover, the Potency result in assay [2] and in assay [3] was “inactive” in each case.

`CCOc1ccc(S(=O)(=O)O)c2cccnc12`: in assay [1], the max activation is -0.221% (inactive). The Potency result in assay [2] and in assay [3] was “inactive” each time.

As for `NCC(O)CC(=O)O` (centres undefined), in assay [1], the max activation is -2.62% (inactive). In addition, the Potency entry in assay [2] and in assay [3] was “inactive” in each case.

For `Cc1onc(-c2c(F)cccc2Cl)c1C(=O)N[C@@H]1C(=O)N2[C@@H]1SC(C)(C)[C@@H]2C(=O)O`, the max activation in assay [1] is -1.83% (inactive) and -3.33% (inactive). Also, in assay [2], the Potency entry is “inactive”. For the same compound, in assay [3], the Potency entry was “inactive and 25.1 µM (active)”.

As for `FC(F)(F)COCC(F)(F)F`, the max activation in assay [1] is -3.1% (inactive). Moreover, the Potency result in assay [2] and in assay [3] was “inactive” in each case.

On to `CC(C)=CCC/C(C)=C/CC/C(C)=C/CC/C(C)=C/CC1=C(C)C(=O)c2ccccc2C1=O`, for which the max activation in assay [1] is -1.32% (inactive). Besides, the Potency entry in assay [2] and in assay [3] was “inactive” each time.

Turning to `CCOc1cc(CC(=O)N[C@@H](CC(C)C)c2ccccc2N2CCCCC2)ccc1C(=O)O`, the max activation in assay [1] is -4.89% (inactive). The Potency result in assay [2] and in assay [3] was “inactive” in each case.

In the case of `O=C(O)c1cc(=O)c2c3nc4ccccc4oc-3cc(=O)c2[nH]1`, the max activation in assay [1] was -7.15% (inactive). In addition, the Potency result in assay [2] and in assay [3] was “inactive” each time.

Regarding `NC(=O)c1cc[n+](CC2=C(C(=O)O)N3C(=O)[C@@H](NC(=O)C(c4ccccc4)S(=O)(=O)[O-])[C@H]3SC2)cc1` (some centres undefined), the max activation in assay [1] was -2.77% (inactive). The Potency entry in assay [2] and in assay [3] was “inactive” each time.

Turning to `N#Cc1c(N(CC(=O)O)CC(=O)O)sc(C(=O)O)c1CC(=O)O`, the max activation in assay [1] was -5.61% (inactive). For the same compound, the Potency entry in assay [2] and in assay [3] was “inactive” throughout.

`CC[N+](CC)(CC)CCC(O)(c1ccccc1)C1CCCCC1` (centres undefined): the max activation in assay [1] was -2.27% (inactive). The Potency result in assay [2] and in assay [3] was “inactive” each time.

For the compound `COc1ccc([C@@H]2CC(=O)c3c(O)cc(O[C@@H]4O[C@H](CO[C@@H]5O[C@@H](C)[C@H](O)[C@@H](O)[C@H]5O)[C@@H](O)[C@H](O)[C@H]4O)cc3O2)cc1O`, the max activation in assay [1] is -3.19% (inactive). For the same compound, the Potency result in assay [2] and in assay [3] was “inactive” throughout.

Turning to `CS(=O)(=O)c1ccc([C@@H](O)[C@@H](COC(=O)CN)NC(=O)C(Cl)Cl)cc1`, in assay [1], the max activation was -5.77% (inactive). For the same compound, the Potency result in assay [2] and in assay [3] was “inactive” each time.

In the case of `CC(C)CCC[C@@H](C)[C@H]1CC[C@H]2[C@@H]3CC[C@@H]4C[C@H](O)CC[C@]4(C)[C@H]3CC[C@]12C`, the max activation in assay [1] is -7.28% (inactive). Besides, the Potency result in assay [2] and in assay [3] was “inactive” in each case.

Take `COc1ccc(/C=N/NC(=O)c2ccncc2)c(C(=O)O)c1OC`: the max activation in assay [1] is -2.1% (inactive). Further, the Potency entry in assay [2] and in assay [3] was “inactive” in each case.
